The sample as a whole holds a higher share of hits than the screen did.
Pf Dd2 inh: Plasmodium falciparum Dd2 growth inhibition; P. falciparum Dd2 growth, SYBR Green, 72 h; Potency, µM (doses to about 28.9 µM), most hits filed as inhibitors; hit rate 4.3% among 120,000; active = well fitted inhibition curve with a large enough effect; note: nearly all actives have a fitted effect of over 65% in size
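Infected erythrocytes (Dd2, 0.3% parasitemia, 2.5% hematocrit final) are added to compound in RPMI-1640/Albumax II medium, grown 72 h at 37C in low oxygen, then lysed with saponin/Triton-X containing SYBR Green and read by fluorescence.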
A number is an active result; 0 = inactive; [ ] = remark or other dose.

SMILES	Pf Dd2 inh
O=C1Nc2ccc(-c3ccco3)cc2C(=O)N2CCN(C(=O)c3ccccc3)C[C@H]12	0
O=C1c2[nH]nc(-c3ccccc3O)c2C(c2ccccc2F)N1Cc1ccncc1 (configuration not stated)	0
CC(C)OCCCNC(=O)c1ccc(CSc2nc3cccnc3n2Cc2ccccc2)cc1	0
O=C(NC1CCCCC1)c1ccc(Cn2c(SCc3ccc(F)cc3)nc3cccnc32)cc1	0
COCc1ncc(C)n1CCNC(=O)c1n[nH]c(=O)c2ccccc12	0
O=c1c2[nH]c3ccccc3c2nc(SCc2ccccc2F)n1-c1ccc(F)cc1	0
CCCn1c(C)cnc1CC1CCCN(C(=O)CCOC)C1 (configuration not stated)	0
CCCCN(CCCC)CCCNC(=O)c1cc(-c2ccc(Cl)s2)nc2ccccc12	5.6µM
Cc1ccc(NC(=O)c2ncn(-c3ccccc3)n2)cc1Cl	0
COc1cccc(-c2n[nH]c3c2C(c2ccccn2)N(C)C3=O)c1 (configuration not stated)	0
Cc1c(-c2ccccc2)c(=O)oc2ccc(OC(=O)N3CCOCC3)cc12	0
COc1ccc(Nc2nccc3c(=O)cc(N4CCOCC4)oc23)cn1	0
O=C([C@@H]1C[C@H](Oc2cccnc2)CN1S(=O)(=O)c1ccccc1)N1CCOCC1	0
O=C(c1ccccc1Cl)N1CCC(c2nc3ccccc3s2)CC1	0
CC1(C)[C@H](Cc2cc(CN3CCOCC3)on2)C[C@@H]1NS(=O)(=O)Cc1ccccc1	0
COc1ccc(NC(=O)c2c(C)oc3ccc(O)c(CN4CCCCCC4)c23)cc1	2.82µM
COc1ccc(NC(=O)N2C[C@@H](F)[C@@H](OCc3nc4ccccc4[nH]3)C2)cc1	0
CC(=O)c1cc(CN2CCC(c3nnc4n3CCCCC4)CC2)n(C)c1	0
Cc1cc(=O)[nH]c(CCNC(=O)c2ccc(C)c(N3CCNC3=O)c2)n1	0
COc1ccc(CNC(=O)CC2CCCN(c3cnn(CC4CC4)c(=O)c3)C2)cc1 (configuration not stated)	0
Cc1cc(C)cc(N2C(=O)CSC23C(=O)N(CC(=O)Nc2ccc(F)cc2F)c2ccccc23)c1 (configuration not stated)	10µM
COc1ccccc1N1CCN(c2ncnc3c2c(-c2ccccc2)cn3-c2cccc(Cl)c2)CC1	0
O=C(COc1ccc(Cl)cc1)N1CCN(c2ccccc2)C(=O)C1	0
CCOC(=O)c1ccc(NC(=O)CCc2c(C)nc3c(-c4ccc(F)cc4)c(C)nn3c2C)cc1	3.5µM
COc1ccc(CNC(=O)c2cc3cn(C4CC4)cc3s2)cc1OC	0
SMILES	Pf Dd2 inh
COc1cccc(N2CCN(C(=O)CCc3conc3-c3ccccc3)CC2)c1	0
CCOc1ccccc1N1CC(c2nc3ccccc3n2CCCOc2ccccc2OC)CC1=O (configuration not stated)	0
CCCN1CC(Oc2ccc(-c3noc(-c4cccnc4)n3)cc2)C1	0
Cc1cccc(N2CCN(C(=O)C3CCCN(S(=O)(=O)c4ccc5c(c4)oc(=O)n5C)C3)CC2)c1C (configuration not stated)	11.2µM
Oc1cccc(-c2cc(C[C@@H]3CC[C@H](O)[C@@H](CNC4CCC4)O3)no2)c1	0
CCn1cc(S(=O)(=O)N2CCCC(Cc3nncn3CC3CC3)C2)cn1 (configuration not stated)	0
O=C(O)c1cccc(CC2CCN(C(=O)C3CCC(O)CC3)C2)c1 (configuration not stated)	0
COCCn1c(C)cnc1CC1CCCN(C(=O)C2(c3ccc(OC)cc3)CC2)C1 (configuration not stated)	0
Cn1c(=O)oc2cc(NC(=O)CCc3cc4n(n3)CCCNC4)ccc21	0
CCc1noc(-c2cccn3c(CNC(=O)c4cccnc4)nnc23)n1	0
Cc1n[nH]c(C)c1C(N)C(=O)N1CC2(C)CN(C)CC(C)(C1)C2O (configuration not stated)	0
O=C(c1ccco1)c1cn(CCOc2ccc(F)cc2)c2ccccc12	1.3µM
Cc1noc([C@@H]2CN(Cc3cccc(Cl)c3)C[C@H]2CO)n1	0
COc1ccc(CNC(=O)Cn2nc3n(c2=O)CCCC3)cc1	0
COc1ccc(N2CCN(S(=O)(=O)c3ccc(-c4ccno4)cc3OC)CC2)cc1	0
Cc1cnc(C2CC2)n1CCNC(=O)C(C)C	0
Cc1c(-c2ccccc2F)[nH]c2ccc(CNC(=O)CCN3CCCO3)cc12	0
COc1cccc(Nc2nc(-c3ccccc3)c3cc(C)ccc3n2)c1	10µM
Cc1ccc(-n2ncc(C(=O)N3CCN(c4ncccn4)CC3)c2C2CCN(C(=O)OC(C)(C)C)CC2)cc1	0
CCN1CCN(C(=O)Cn2c(-c3cccs3)cc3ccccc32)CC1	0
Cn1cc(S(=O)(=O)N2CCCCCC2)cc1C(=O)NCc1ccc(F)cc1	0
CCC1=C(C(=O)OC)C(c2ccccc2)N2C(CC(=O)NCC3CC3)=CSC2=N1 (configuration not stated)	0
Cc1ccc(C)c(NC(=O)CSc2nc(-c3ccccc3Cl)nc3c2Cc2c(CO)cnc(C)c2O3)c1	0
COc1ccc(OC)c(NC(=O)c2c(NCc3cccs3)sc3c2CCCCC3)c1	8.9µM
Cc1ccsc1C(=O)N1CCC(c2n[nH]c(=O)n2Cc2ccc(F)cc2)CC1	0

Bioassay records from PubChem BioAssay.
